SMILES strings stand for the structures. Results filed as inconclusive are left out. A call without a number means that no potency is given here. Values without a mark were called inactive. Calls of active or inactive are those of the source. Calls follow the shape of the dose curve; as a rule, active = well fitted cell-killing curve with a large enough effect in the repeat runs; inconclusive = weak or mixed curves, or effect the other way; inactive = flat fitted curve, though single readings scatter.

This assay in a line: qHTS RealTime-Glo MT Cell Viability Assay in HepG2 cells - 40 hour (AID 1224870). Also: nearly all actives have a fitted effect of over 50% in size. Particulars: RealTime-Glo luminescence; series mostly up to 76.8 µM. The text has this:
National Center for Advancing Translational Sciences [NCATS]
NIH Chemical Genomics Center [NCGC]
U.S. Environmental Protection Agency [EPA]
National Institutes of Environmental Health Sciences [NIEHS]
National Toxicology Program [NTP]
U.S. Food and Drug Administration [FDA]
Measure of cell viability is critical in the cell-base assay. Analysis of cell viability is necessary for the characterization of cell responses to cytotoxic drugs and environmental stress. A RealTime-Glo MT Cell Viability Assay to monitor cell viability in real time of continues cell culture during 40 hours of compound treatment was used to screen Tox21 10K library compounds in HepG2 cells. The RealTime-Glo MT Cell Viability Assay is a nonlytic, homogeneous, bioluminescent method to measure cell viability in real time using a simple, plate-based method. The assay involves adding NanoLuc luciferase and a cell-permeant prosubstrate to cells in culture. Viable cells reduce the proprietary prosubstrate to generate a substrate for NanoLuc luciferase. This substrate diffuses from cells into the surrounding culture medium, where it is rapidly used by the NanoLuc Enzyme to produce a luminescent signal. The signal correlates with the number of viable cells, making the assay well suited for cytotoxicity studies.
Tox21 Assay Protocol Summary:
The mixture of HepG2 cell suspension and reagents were dispensed at 600cells/6 ul/well in 1536-well tissue culture treated black solid bottom plates using a Multidrop dispenser. After the assay plates were incubated at a 37 C/5% CO2 incubator for 5 hours, 23 nL of compounds dissolved in DMSO, positive and negative controls was transferred to the assay plate by a pintool work station. The plates were incubated at 37 C for 40 hours. The luminescence intensity were measured at 0h, 8h, 16h, 24h, 32h and 40h time points using ViewLux plate reader during compound treatment.
In general terms: qHTS replaces the single test concentration by a dilution series.
Regarding `CCc1ccc2c(c1)C(=O)c1ccccc1C2=O`, the Potency result is “inactive”. With `CCCOC(C)=O`, the Potency entry is “inactive”. On to `CCCN(C1CCN(C(=O)C2CCNCC2)CC1)[C@@H]1CCc2ccc(OC)cc2C1`, for which the Potency entry is “inactive”. For `Cc1cccc(C)c1NC(=O)CN1CCCC1`, the Potency result was “inactive”. As to `CC(CC(C#N)(c1ccccc1)C(C)C)N(C)C` (stereo not given), the Potency result is “inactive”. As for `CC1(C)C(=O)NC(=O)N1CO`, the Potency result was “inactive”. As to `C[C@H](N)C(=O)N[C@@H](C)C(=O)NC1[C@H]2CN(c3nc4c(cc3F)c(=O)c(C(=O)O)cn4-c3ccc(F)cc3F)C[C@@H]12` (stereo not given in full), the Potency entry is “inactive”. `CC(Cc1ccccc1)(NC(=O)CN)c1ccccc1` (stereo not given): the Potency entry is “inactive”. The same measure, in the same setting: under `CC/C=C\CCO` stands “inactive”.

In the case of `CCOc1ccc2c(c1)C(C)CC(C)(C)N2` (stereo not given), the Potency result was “inactive”. Consider `CC(C)CCCCCCCOC(=O)c1ccc(C(=O)OCCCCCCCC(C)C)c(C(=O)OCCCCCCCC(C)C)c1`, for which the Potency result was “inactive”. Take `C[C@]12CCC(=O)C=C1[C@@H]1C[C@@H]1[C@H]1[C@@H]3[C@@H]4C[C@@H]4[C@@]4(CCC(=O)O4)[C@@]3(C)CC[C@@H]12`: the Potency entry is “inactive”. Turning to `CC(C)CC(C)(C)C`, the Potency entry is “inactive”. On to `CCOc1ccc(NC(C)=O)cc1N`, for which the Potency entry is “inactive”. Consider `CCCCCCCCCCCCCCCCC(=O)O`, for which the Potency entry is “inactive”. Regarding `OCCCO`, the Potency entry is “inactive”. Take `Cc1nc2sccn2c(=O)c1CCN1CCC(=C(c2ccc(F)cc2)c2ccc(F)cc2)CC1`: the Potency entry was “inactive”. Take `Nc1ccccc1Nc1ccccc1`: the Potency entry was “inactive”. For the compound `O=C(O)c1ccc2c(c1)nc(C(=O)NC1CCN(C3CC3)CC1)n2Cc1cc(-c2ccc(Cl)s2)on1`, the activity change, negative = cytotoxic was -1.55% [at 15.8 µM]. As for `O=C(O)c1ccccc1[N+](=O)[O-]`, the Potency entry is “inactive”.

For the compound `O=C(O)c1cc(C(=O)O)cc([N+](=O)[O-])c1`, the Potency result was “inactive”. For `S=c1[nH][nH]c(=S)s1`, the Potency entry is “inactive”.

With `CCCCOC(=O)C(C)Oc1ccc(Oc2ccc(C(F)(F)F)cn2)cc1` (stereo not given), the Potency entry was “inactive”.

In the case of `COc1ccc(CN(CCN(C)C)c2ncccn2)cc1`, the Potency result is “inactive”. Same read-out and setting: under `OCCc1ccncc1` stands “inactive”; under `CCc1cnc(C(=O)O)c(C(=O)O)c1`, “inactive”; under `COC(=O)C(C)(C)C`, “inactive”. `CCCC(=O)OCc1ccccc1`: the Potency entry is “inactive”. In the case of `CCOCCn1c(N2CCCN(C)CC2)nc2ccccc21`, the Potency result is “inactive”. Turning to `CCC1=C(C)CN(C(=O)NCCc2ccc(S(=O)(=O)NC(=O)NC3CCC(C)CC3)cc2)C1=O` (stereo not given), the Potency result is “inactive”. Turning to `CC1=C(C)C(=O)C(C(CCCCCC(=O)O)c2ccccc2)=C(C)C1=O` (stereo not given), the Potency result was “inactive”. As for `CCN(CCCCOC(=O)c1ccc(OC)c(OC)c1)C(C)Cc1ccc(OC)cc1` (stereo not given), the Potency entry is “inactive”. Turning to `Cc1c(-c2cccnc2)c2ccccc2n1CCCCC(=O)O`, the Potency result was “inactive”. Same read-out and setting: under `CCOC(C)OCC` stands “inactive”. In the case of `NC(=O)c1ccccc1`, the Potency result is “inactive”. Consider `CCCCCCCCCC(C)C=O` (stereo not given), for which the Potency entry is “inactive”. Take `O=C1c2ccccc2C(=O)C1c1ccc2ccccc2n1`: the Potency entry is “inactive”.

For the compound `O=C(c1ccco1)N1CCNCC1`, the Potency result was “inactive”. As to `OCCOc1cccc(OCCO)c1`, the Potency result was “inactive”. As for `C=CC(=O)NC(C)(C)C`, the Potency result was “inactive”.

The values above are taken from PubChem BioAssay (Tox21).
